Assay results reported in PubChem BioAssay.
The source made the active and inactive calls.

Assays:
Albumin (Bos taurus) = Albumin (Bos taurus) (UniProt P02769); assay: bovine serum albumin binders on microarray, profiling panel, artefact control for SMM control protein annotation, biochemical, small-molecule microarray, Alexa647 label, 635/667 nm fluorescence (AID 1118); conditions: BSA-A647 binding, fluorescence 635 nm, higher = more signal;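 further: score merges 667 nm emission intensity and signal-to-noise per printed compound spot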
Albumin (Bos taurus), sequence (P02769 whole entry, looked up): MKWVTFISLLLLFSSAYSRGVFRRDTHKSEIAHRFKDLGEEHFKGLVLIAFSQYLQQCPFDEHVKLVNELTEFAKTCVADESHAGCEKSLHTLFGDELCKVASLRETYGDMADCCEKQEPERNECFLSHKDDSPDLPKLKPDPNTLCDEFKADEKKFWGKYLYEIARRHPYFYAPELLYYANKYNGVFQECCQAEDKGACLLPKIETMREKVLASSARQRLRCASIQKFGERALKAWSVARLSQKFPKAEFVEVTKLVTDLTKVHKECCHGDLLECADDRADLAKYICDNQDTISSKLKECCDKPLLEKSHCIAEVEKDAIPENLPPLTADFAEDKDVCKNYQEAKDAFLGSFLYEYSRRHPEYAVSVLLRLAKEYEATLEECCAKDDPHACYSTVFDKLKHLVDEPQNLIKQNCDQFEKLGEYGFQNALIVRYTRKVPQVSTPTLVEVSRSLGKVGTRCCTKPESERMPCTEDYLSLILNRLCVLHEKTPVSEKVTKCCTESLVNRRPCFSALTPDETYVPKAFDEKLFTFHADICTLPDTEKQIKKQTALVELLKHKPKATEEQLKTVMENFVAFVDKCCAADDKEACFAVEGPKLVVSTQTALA

[1] = small-molecule microarray binders of probe aXIP, primary screen, biochemical, NeuroSMM set, 635/667 nm fluorescence (AID 1119); conditions: higher = more signal, called active from +8 up or from −8 down;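 further: probe is the protein aXip251-270 applied at 1 µg/mL to compound-printed slides; binding of probe to printed compounds measured as 667 nm fluorescence plus signal to noise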
[2] = small-molecule binders of probe aNOTCH3, primary screen, biochemical, small-molecule microarray, 635/667 nm fluorescence (AID 1120); conditions: higher = more signal;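 further: probe is a biotin-tagged antibody raised against NOTCH3 rather than NOTCH3 protein; score merges spot fluorescence near 667 nm with spot signal to noise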
[3] = small-molecule binders of probe aNOTCH2, primary screen, biochemical, small-molecule microarray, 635/667 nm fluorescence (AID 1121); conditions: higher = more signal;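 further: score merges feature fluorescence read at 667 nm with its signal to noise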
[4] = target: Carbonic anhydrase 2 (Homo sapiens) (UniProt P00918); assay: CAII small-molecule binders, profiling panel, biochemical, small-molecule microarray, Alexa647-labelled CAII (AID 1122); conditions: CAII-A647 binding fluorescence, higher = more signal
[5] = COS7 lysate on small-molecule microarray, probe aHis, 635 nm (AID 1123); conditions: COS7 cell lysate, fluorescence, higher = more signal;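 further: z-score combines 667nm fluorescence intensity with signal-to-noise per printed compound spot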
[6] = compound binding in COS7 lysate, probe aLAP1, primary screen, cell lysate, small-molecule microarray (AID 1124); conditions: probe aLAP1, fluorescence, higher = more signal;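 further: lysate comes from COS7 cells expressing LAP1 and is applied at 0.3 µg/mL; score merges spot fluorescence near 667 nm with signal-to-noise over triplicate slides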
Sam68 (KHDRBS1) = assay: Sam68 small-molecule binders, primary screen, biochemical, small-molecule microarray, 635 nm fluorescence (AID 1125); conditions: small-molecule microarray binding, higher = more signal;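 further: score merges 667 nm channel intensity with signal to noise over triplicate slides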
[7] = system: Chordin-like protein 2 (CHRDL2); assay: CHRDL2 small-molecule binders, primary screen, biochemical, small-molecule microarray, 635 nm fluorescence (AID 1126); conditions: small-molecule microarray binding, fluorescence 635 nm; higher = more signal;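 further: printed compound slides probed with Chrdl2 protein at 4 µg/mL for 1 h at 4 C; score merges 667 nm emission intensity with signal to noise over three replicate slides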
[8] = target: Concanavalin-A (Canavalia ensiformis) (UniProt P02866); assay: ConA small-molecule binders, primary screen, artefact control for SMM control protein annotation, biochemical, small-molecule microarray, Alexa647 label, 635 nm (AID 1127); conditions: ConA-A647 binding fluorescence, higher = more signal;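 further: z combines 667 nm emission intensity with signal-to-noise across three replicate slides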
Concanavalin-A (Canavalia ensiformis), sequence (P02866 whole entry, looked up): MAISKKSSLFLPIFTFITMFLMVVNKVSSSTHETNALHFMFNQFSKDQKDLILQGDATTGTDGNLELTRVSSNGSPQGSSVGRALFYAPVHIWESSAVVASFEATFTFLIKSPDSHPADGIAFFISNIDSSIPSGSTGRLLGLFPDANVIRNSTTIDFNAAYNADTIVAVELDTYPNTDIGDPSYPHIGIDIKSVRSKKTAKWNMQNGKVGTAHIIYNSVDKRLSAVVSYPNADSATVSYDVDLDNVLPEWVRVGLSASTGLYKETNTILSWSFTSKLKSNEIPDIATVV

SMILES	composite z-score (Albumin (Bos taurus))	composite Z-score [1]	composite z-score [2]	composite z-score [3]	composite z-score [4]	composite z-score [5]	composite z-score [6]	composite z-score (Sam68 (KHDRBS1))	composite z-score [7]	composite z-score [8]
C=CC[C@]12N=C(c3ccc(OCCCO)cc3)O[C@H]1c1ccccc1N(CCC)C2=O	-0.0791	1.91 (inactive)	0.467	0.14	0.705	2.85	0.674	1.29	1.2	1.09
C=CCNC(=O)[C@H]1[C@@H]2C(=O)O[C@@H](c3ccccc3)[C@@H](c3ccccc3)N2[C@@H](c2ccc(O)cc2)[C@]12C(=O)Nc1ccccc12	-0.118	-0.139 (inactive)	-0.278	-0.0681	0.331	0.45	0.219	1.07	-0.21	0.872
COC(=O)[C@@]1(Cc2ccc(F)cc2)[C@H]2c3cc(C(=O)N4CCCC4)n(CCSCCO)c3C[C@H]2CN1C(=O)c1ccccc1	0.855	-0.338 (inactive)	0.241	0.231	0.839	3.25	0.258	0.644	-0.562	0.532
C=CC[C@]1(C(=O)NCC(O)CO)N=C(c2ccc(OCCCO)cc2)O[C@H]1c1ccccc1CN=[N+]=[N-] (stereo not given in full)	0.0838	0.58 (inactive)	-0.0362	-0.0357	0.522	3.12	0.988	0.605	-1.33	0.148
CCCCCCc1nc(-c2ccc(OC)nc2)c(C)c2c1[Si](C(C)C)(C(C)C)OC2	-0.854	0.268 (inactive)	-0.122	-0.12	-0.195	-0.039	-0.459	0.18	0.492	-0.141
C=C(CCCC)C(=O)CC[C@@H](OC(C)=O)c1ccc(OCCO)cc1	-0.267	3.19 (inactive)	0.15	-0.117	0.628	0.143	1.21	-0.135	0.523	0.397
Cc1c(NC(=O)/C(C#N)=C/C=C/c2ccc([N+](=O)[O-])cc2)c(=O)n(-c2ccccc2)n1C	0.974	0.947 (inactive)	0.144	0.0966	0.584	2.23	0.82	1.3	0.0495	1.04
C=CCC(OC(C)=O)[C@@H]1[C@@H](N(Cc2cccc3ccccc23)C(=O)c2ccc(C)cc2)c2cc(OCCCO)ccc2N1C(=O)Cc1ccc2ccccc2c1 (stereo not given in full)	0.706	-0.758 (inactive)	-0.0044	-0.149	0.15	0.738	-0.0124	-1.29	0.0854	-0.0292
COC(=O)C(CC#Cc1ccc2c(c1)[C@]1(C(=O)N2)[C@H](C(N)=O)[C@H]2C(=O)O[C@H](c3ccccc3)[C@H](c3ccccc3)N2[C@@H]1c1ccccc1OCCO)C(=O)OC	0.398	-0.363 (inactive)	-0.248	-0.124	0.434	2.34	0.782	1.13	-0.0393	1.12
C=CC[C@@]1(C(=O)NCCCOC)N=C(c2ccc(OCCCO)cc2)O[C@@H]1c1ccccc1CN=[N+]=[N-]	0.829	0.202 (inactive)	0.518	-0.108	0.596	2.61	0.159	1.29	0.0984	1.08
C=C(C(=O)CC[C@@H](OC(=O)c1ccccc1-c1ccccc1C(=O)O)c1ccc(OCCO)cc1)C(C)C	0.0832	-0.32 (inactive)	0.169	-0.0876	0.801	0.393	-0.0004	0.929	0.639	0.94
OCCCc1cc[n+](Cc2cc3c(cc2Br)OCO3)cc1	0.038	-0.0354 (inactive)	0.0785	-0.112	-0.213	-0.608	0.324	-0.724	-0.418	-1.9
CCCCN1CC=CC23O[C@@H]4/C=C\CCCOC(=O)C4[C@H]2C(=O)N(CCCCCCO)[C@@H]3C1=O (stereo not given in full)	-0.768	0.276 (inactive)	-0.165	-0.172	0.83	1.66	1.17	0.177	-1.87	-0.535
COc1cc2c(cc1O)C(C)N(Cc1sc3ccccc3c1Cl)CC2 (stereo not given)	1.01	-0.768 (inactive)	-0.014	-0.0158	0.937	0.477	-0.181	-1.44	-1.9	-1.53
CN1C2C=C(c3ccc(CO)cc3)C(C3C(=O)N(C(N)=O)C(=O)C32)C1C1CC1 (stereo not given)	-0.43	-0.378 (inactive)	-0.206	-0.146	-0.117	0.151	-0.262	0.267	-0.0733	0.688
CN1C(=O)C2C=CC(C(O)COCc3ccccc3)N(Nc3ccc([N+](=O)[O-])cc3[N+](=O)[O-])C2C1=O (stereo not given)	0.186	0.215 (inactive)	0.0596	0.046	0.368	1.49	0.578	0.447	-0.693	-0.445
COCCCNC(=O)[C@@]1(Cc2ccccc2I)c2ccccc2C(=O)N(C2CCCCC2)[C@H]1c1ccc(CO)cc1	0.653	0.732 (inactive)	-0.0377	-0.112	0.544	2.36	0.386	1.03	-0.415	0.75
